Reference: the supplement of paper PMC12669032

Legend:
Experiment in all cases: growth AUC relative to DMSO control (median of replicates) (fraction); higher = more growth (less inhibition), active = hit call of the paper
Details in all cases: 20 µM; 24 h;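 active = AUC reduced over 20% with Padj below 0.05 in at least 2 of 3 replicates; inactive = otherwise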
Akkermansia muciniphila = system: Akkermansia muciniphila
Summary of the method: (§1)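 Gut bacteria were grown singly in mGAM at 37 °C without oxygen, from OD600 0.05, alongside 20 µM compound in 1% DMSO, and OD600 was read each hour for 24 h. Area under the growth curve was normalised to the median of solvent-only wells per plate, or to row and column medians on the industrial chemical plate. The minimum OD was set to 0 beforehand, and the reported value is the median of three biological replicates grown on separate days.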

Bacteroides caccae = system: Bacteroides caccae
Summary of the method: as §1

Bacteroides clarus = system: Bacteroides clarus
Summary of the method: as §1

Bacteroides dorei = system: Bacteroides dorei
Summary of the method: as §1

Bacteroides stercoris = system: Bacteroides stercoris
Summary of the method: as §1

[1] = system: Bacteroides thetaiotaomicron
Summary of the method: as §1

Bacteroides uniformis = system: Bacteroides uniformis
Summary of the method: as §1

[2] = system: Bifidobacterium longum subsp. longum
Summary of the method: as §1

Clostridium difficile = system: Clostridium difficile
Summary of the method: as §1

Collinsella aerofaciens = system: Collinsella aerofaciens
Summary of the method: as §1

Coprococcus comes = system: Coprococcus comes
Summary of the method: as §1

Escherichia coli ED1a = system: Escherichia coli ED1a
Summary of the method: as §1

Escherichia coli IAI1 = system: Escherichia coli IAI1
Summary of the method: as §1

Eubacterium rectale = system: Eubacterium rectale
Summary of the method: as §1

[3] = system: Fusobacterium nucleatum subsp. animalis
Summary of the method: as §1

Lactobacillus gasseri = system: Lactobacillus gasseri
Summary of the method: as §1

Lactobacillus paracasei = system: Lactobacillus paracasei
Summary of the method: as §1

Odoribacter splanchnicus = system: Odoribacter splanchnicus
Summary of the method: as §1

[4] = system: Parabacteroides distasonis
Summary of the method: as §1

Parabacteroides merdae = system: Parabacteroides merdae
Summary of the method: as §1

Measured: growth AUC

COc1nc(N)nc(NC(C)(C)C)n1
inactive: Akkermansia muciniphila 1.01 | Bacteroides caccae 0.996 | Bacteroides clarus 0.965 | Bacteroides dorei 1.03 | Bacteroides stercoris 0.967 | [1] 1.01 | Bacteroides uniformis 1 | [2] 1.01 | Clostridium difficile 0.98 | Collinsella aerofaciens 0.959 | Coprococcus comes 1.03 | Escherichia coli ED1a 1 | Escherichia coli IAI1 0.98 | Eubacterium rectale 0.976 | [3] 0.964 | Lactobacillus gasseri 0.933 | Lactobacillus paracasei 1.02 | Odoribacter splanchnicus 1.07 | [4] 1 | Parabacteroides merdae 1.02

COC(=O)C(C)Oc1ccc(Cl)cc1Cl (stereo not given)
inactive: Akkermansia muciniphila 0.964 | Bacteroides caccae 1.05 | Bacteroides clarus 1 | Bacteroides dorei 1.05 | Bacteroides stercoris 0.849 | [1] 1.01 | Bacteroides uniformis 1.05 | [2] 1 | Clostridium difficile 1.03 | Collinsella aerofaciens 0.987 | Coprococcus comes 1.01 | Escherichia coli ED1a 1.01 | Escherichia coli IAI1 0.988 | Eubacterium rectale 1.14 | [3] 0.95 | Lactobacillus gasseri 0.991 | Lactobacillus paracasei 1.01 | Odoribacter splanchnicus 1.11 | [4] 0.996 | Parabacteroides merdae 1.01

CC(C)N(C(=O)C(=O)O)c1ccccc1
inactive: Akkermansia muciniphila 1.01 | Bacteroides caccae 1.01 | Bacteroides clarus 1.05 | Bacteroides dorei 1.03 | Bacteroides stercoris 1.13 | [1] 1.01 | Bacteroides uniformis 1.01 | [2] 1.08 | Clostridium difficile 1.02 | Collinsella aerofaciens 0.981 | Coprococcus comes 1.03 | Escherichia coli ED1a 1.06 | Escherichia coli IAI1 1.05 | Eubacterium rectale 1.11 | [3] 1.09 | Lactobacillus gasseri 1.07 | Lactobacillus paracasei 1.02 | Odoribacter splanchnicus 1.05 | [4] 1.07 | Parabacteroides merdae 1.03

ClC=C(c1ccc(Cl)cc1)c1ccc(Cl)cc1
inactive: Akkermansia muciniphila 1.05 | Bacteroides caccae 0.896 | Bacteroides clarus 0.959 | Bacteroides dorei 0.914 | Bacteroides stercoris 0.945 | [1] 0.975 | Bacteroides uniformis 0.996 | [2] 1 | Clostridium difficile 0.977 | Collinsella aerofaciens 0.893 | Coprococcus comes 0.942 | Escherichia coli ED1a 0.99 | Escherichia coli IAI1 0.977 | Eubacterium rectale 0.977 | [3] 0.98 | Lactobacillus gasseri 0.915 | Lactobacillus paracasei 0.946 | Odoribacter splanchnicus 1.07 | [4] 0.977 | Parabacteroides merdae 0.948

C#CCN(C)c1c(C#N)cnn1-c1nn2c(c1Cl)CCCC2
inactive: Akkermansia muciniphila 0.903 | Bacteroides caccae 0.935 | Bacteroides clarus 0.931 | Bacteroides dorei 0.987 | Bacteroides stercoris 0.851 | [1] 0.933 | Bacteroides uniformis 0.914 | [2] 0.995 | Clostridium difficile 1 | Collinsella aerofaciens 1.02 | Coprococcus comes 0.998 | Escherichia coli ED1a 0.999 | Escherichia coli IAI1 1.02 | Eubacterium rectale 1.07 | [3] 0.972 | Lactobacillus gasseri 1.05 | Lactobacillus paracasei 1.05 | Odoribacter splanchnicus 1.05 | [4] 0.98 | Parabacteroides merdae 1.01

COC(=O)[C@@H](C)Oc1ccc(Oc2ncc(C(F)(F)F)cc2Cl)cc1
inactive: Akkermansia muciniphila 1.04 | Bacteroides caccae 0.831 | Bacteroides clarus 1.01 | Bacteroides dorei 0.984 | Bacteroides stercoris 1.16 | [1] 0.963 | Bacteroides uniformis 0.907 | [2] 0.976 | Clostridium difficile 1.05 | Collinsella aerofaciens 0.981 | Coprococcus comes 1.02 | Escherichia coli ED1a 1.02 | Escherichia coli IAI1 1.01 | Eubacterium rectale 1.05 | [3] 1.06 | Lactobacillus gasseri 0.889 | Lactobacillus paracasei 1.04 | Odoribacter splanchnicus 0.946 | [4] 0.913 | Parabacteroides merdae 1.01

CNC(=O)Nc1nc2ccccc2s1
inactive: Akkermansia muciniphila 0.957 | Bacteroides caccae 0.953 | Bacteroides clarus 0.999 | Bacteroides dorei 0.959 | Bacteroides stercoris 1.1 | [1] 1.01 | Bacteroides uniformis 0.966 | [2] 0.955 | Clostridium difficile 0.969 | Collinsella aerofaciens 0.942 | Coprococcus comes 1.01 | Escherichia coli ED1a 0.999 | Escherichia coli IAI1 0.984 | Eubacterium rectale 1.03 | [3] 1 | Lactobacillus gasseri 0.944 | Lactobacillus paracasei 0.953 | Odoribacter splanchnicus 1.05 | [4] 0.984 | Parabacteroides merdae 1.03

Clc1ccc(CSc2ccc(Cl)cc2)cc1
inactive: Akkermansia muciniphila 0.977 | Bacteroides caccae 1.02 | Bacteroides clarus 0.99 | Bacteroides dorei 0.956 | Bacteroides stercoris 0.969 | [1] 1.03 | Bacteroides uniformis 0.998 | [2] 1.02 | Clostridium difficile 1.04 | Collinsella aerofaciens 0.984 | Coprococcus comes 1.03 | Escherichia coli ED1a 1 | Escherichia coli IAI1 0.989 | Eubacterium rectale 1.05 | [3] 1.07 | Lactobacillus gasseri 0.98 | Lactobacillus paracasei 1.02 | Odoribacter splanchnicus 1.07 | [4] 1 | Parabacteroides merdae 0.979

CSc1nnc(C(C)(C)C)c(=O)n1/N=C/C(C)C
inactive: Akkermansia muciniphila 0.944 | Bacteroides caccae 0.905 | Bacteroides clarus 1.04 | Bacteroides dorei 1.02 | Bacteroides stercoris 1.35 | [1] 1.02 | Bacteroides uniformis 0.988 | [2] 1.08 | Clostridium difficile 1.01 | Collinsella aerofaciens 1.02 | Coprococcus comes 1.02 | Escherichia coli ED1a 1.04 | Escherichia coli IAI1 0.979 | Eubacterium rectale 1.1 | [3] 1.08 | Lactobacillus gasseri 1.08 | Lactobacillus paracasei 1.03 | Odoribacter splanchnicus 0.96 | [4] 1.03 | Parabacteroides merdae 1.02

CCNc1nc(N)[nH]c(=O)n1
inactive: Akkermansia muciniphila 1.01 | Bacteroides caccae 1.01 | Bacteroides clarus 0.998 | Bacteroides dorei 1.01 | Bacteroides stercoris 1.03 | [1] 0.998 | Bacteroides uniformis 1.02 | [2] 0.986 | Clostridium difficile 0.999 | Collinsella aerofaciens 1.04 | Coprococcus comes 1.02 | Escherichia coli ED1a 0.991 | Escherichia coli IAI1 1 | Eubacterium rectale 0.995 | [3] 0.953 | Lactobacillus gasseri 1.01 | Lactobacillus paracasei 1.02 | Odoribacter splanchnicus 1.01 | [4] 1.04 | Parabacteroides merdae 0.995

CNC(=O)/C(=N/OC)c1ccccc1COc1cc(C)ccc1C
inactive: Akkermansia muciniphila 0.923 | Bacteroides caccae 1 | Bacteroides clarus 0.94 | Bacteroides dorei 1.01 | Bacteroides stercoris 1.01 | [1] 0.946 | Bacteroides uniformis 0.962 | [2] 0.972 | Clostridium difficile 0.987 | Collinsella aerofaciens 0.968 | Coprococcus comes 0.974 | Escherichia coli ED1a 1.01 | Escherichia coli IAI1 1 | Eubacterium rectale 0.92 | [3] 0.931 | Lactobacillus gasseri 1.01 | Lactobacillus paracasei 1.01 | Odoribacter splanchnicus 0.981 | [4] 0.92 | Parabacteroides merdae 0.926

Cc1cc(C)cc(OCC(C)Nc2nc(N)nc(C(C)(C)F)n2)c1 (stereo not given)
inactive: Akkermansia muciniphila 1.07 | Bacteroides caccae 0.889 | Bacteroides clarus 0.889 | Bacteroides dorei 0.978 | Bacteroides stercoris 0.746 | [1] 0.912 | Bacteroides uniformis 0.962 | [2] 1.03 | Clostridium difficile 0.983 | Collinsella aerofaciens 0.929 | Coprococcus comes 0.958 | Escherichia coli ED1a 0.948 | Escherichia coli IAI1 0.956 | Eubacterium rectale 1.05 | [3] 0.813 | Lactobacillus gasseri 0.974 | Lactobacillus paracasei 0.993 | Odoribacter splanchnicus 0.992 | [4] 0.835 | Parabacteroides merdae 0.87

CN(C)C(N)=O
inactive: Akkermansia muciniphila 1.05 | Bacteroides caccae 0.949 | Bacteroides clarus 0.998 | Bacteroides dorei 0.982 | Bacteroides stercoris 1.05 | [1] 0.99 | Bacteroides uniformis 0.971 | [2] 0.973 | Clostridium difficile 1.03 | Collinsella aerofaciens 0.977 | Coprococcus comes 0.993 | Escherichia coli ED1a 1.01 | Escherichia coli IAI1 0.953 | Eubacterium rectale 0.967 | [3] 1.01 | Lactobacillus gasseri 0.983 | Lactobacillus paracasei 1.03 | Odoribacter splanchnicus 1.03 | [4] 0.968 | Parabacteroides merdae 1.01

COC(=O)c1csc(C)c1S(=O)(=O)NC(=O)n1nc(OC)n(C)c1=O
inactive: Akkermansia muciniphila 1.17 | Bacteroides caccae 0.981 | Bacteroides clarus 1 | Bacteroides dorei 0.967 | Bacteroides stercoris 1.02 | [1] 0.993 | Bacteroides uniformis 0.955 | [2] 1.04 | Clostridium difficile 0.931 | Collinsella aerofaciens 0.956 | Coprococcus comes 1.01 | Escherichia coli ED1a 1 | Escherichia coli IAI1 0.971 | Eubacterium rectale 1.11 | [3] 0.942 | Lactobacillus gasseri 0.805 | Lactobacillus paracasei 0.993 | Odoribacter splanchnicus 0.982 | [4] 0.801 | Parabacteroides merdae 0.99

CC1COc2ccccc2N1C(=O)C(Cl)Cl (stereo not given)
inactive: Akkermansia muciniphila 0.721 | Bacteroides caccae 0.953 | Bacteroides clarus 0.958 | Bacteroides dorei 0.876 | Bacteroides stercoris 0.945 | [1] 0.903 | Bacteroides uniformis 0.985 | [2] 1.03 | Clostridium difficile 0.875 | Collinsella aerofaciens 0.89 | Coprococcus comes 0.887 | Escherichia coli ED1a 0.985 | Escherichia coli IAI1 0.973 | Eubacterium rectale 0.989 | [3] 0.688 | Lactobacillus gasseri 0.903 | Lactobacillus paracasei 1.11 | Odoribacter splanchnicus 0.979 | [4] 0.931 | Parabacteroides merdae 0.95

Nc1ccc(S(=O)(=O)Nc2nccs2)cc1
inactive: Akkermansia muciniphila 0.9 | Bacteroides caccae 1.03 | Bacteroides clarus 0.992 | Bacteroides dorei 0.943 | Bacteroides stercoris 0.985 | [1] 0.978 | Bacteroides uniformis 1.02 | [2] 0.998 | Clostridium difficile 0.98 | Collinsella aerofaciens 0.978 | Coprococcus comes 1.02 | Escherichia coli ED1a 0.994 | Escherichia coli IAI1 0.968 | Eubacterium rectale 0.97 | [3] 0.993 | Lactobacillus gasseri 0.97 | Lactobacillus paracasei 1.02 | Odoribacter splanchnicus 0.987 | [4] 1 | Parabacteroides merdae 1.03
